In PubChem BioAssay:
Results filed as inconclusive are left out. Calls of active or inactive are those of the source.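 The calls were made as follows, unless noted: active = normalized viability below 100% at a tested concentration; inactive = the rest.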

How the values were obtained:
[1] = viability loss in pontine glioma line – cell-based, JHH-DIPG-1, MIPE4.0, CellTiter-Glo, qHTS, dose response (AID 1347062; cut-off not given, nearly all actives have AC50 up to about 27 µM;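 as to AC50: cells exposed to compound for two days before readout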); conditions: JHH-DIPG-1 viability, CellTiter-Glo ATP luminescence
[2] = viability loss in pontine glioma line – cell-based, SU-DIPG-IV, MIPE4.0, CellTiter-Glo, qHTS, dose response (AID 1347063; cut-off not given, nearly all actives have AC50 up to about 30 µM;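 also: compound exposure lasted 48 hours before the viability readout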); conditions: CellTiter-Glo ATP luminescence
[3] = viability loss in pontine glioma line – cell-based, SU-DIPG-XIII, MIPE5.0, CellTiter-Glo, qHTS, dose response (AID 1347064; cut-off not given, nearly all actives have AC50 up to about 23 µM;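 as to AC50: cells exposed to compound for 48 hours before the viability read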); conditions: CellTiter-Glo ATP luminescence
[4] = growth inhibition of DIPG cells – cell-based, MIPE4.0 library, CellTiter-Glo luminescence, qHTS (AID 1347066; cut-off not given, nearly all actives have AC50 up to about 30 µM;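 also: cells exposed to compound for 48 hours before readout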); conditions: SU-DIPG-VI viability, CellTiter-Glo ATP luminescence
[5] = growth inhibition of DIPG cells – cell-based, MIPE5.0 library, qHTS (AID 1347068; cut-off not given, nearly all actives have IC50 up to about 30 µM;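 as to IC50: cells exposed to compound for 48 hours before viability readout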); conditions: SU-DIPG-XXV viability
[6] = viability loss with induced miR-34 in A549 – imaging, A549 dox-inducible miR-34, nuclei and caspase counts, primary screen (AID 1347080;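 active = compounds whose cell count with miR-34 switched on is under 0.7 times the count with it off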); conditions: A549 miR-34 inducible, Hoechst nuclei count, 48 h
[7] = compounds altering HSF1 focus formation in cells – imaging, Selleck Cancer Library (AID 1347162; in the data active = plate-normalised HSF1 focus index below about 0.46); conditions: human cells, HSF1 nuclear foci imaging, at 10 µM; SSMD: measured here: HSF1 foci SSMD mean; cell count: measured here: cell number; plate-normalised HSF1 focus index: stronger effect = lower value
[8] = MELAS cybrid and Rieske KO viability enhancers – cell-based, MELAS cybrids, Rieske KO mouse fibroblasts, CellTiter-Glo, primary screen (AID 1508586;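 active = mean z-score across replicates of 1.96 or higher in either the MELAS or the Rieske mutant cell line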;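 also: z relative to plate mean and SD of compound and empty wells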); conditions: low glucose
[9] = drug combination growth inhibition, ovarian cancer – cell-based, oncology-focused library, rucaparib conditional, profiling panel (AID 1508598); conditions: patient-derived ovarian cancer cells, CellTiter-Glo viability, 144 h, stronger effect = lower value
[10] = viability loss in pontine glioma line – cell-based, SU-DIPG-XIII, MIPE4.0, CellTiter-Glo, qHTS, dose response (AID 1347061; cut-off not given, nearly all actives have AC50 up to about 37 µM;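 also: cells exposed to compound for 48 hours before readout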); conditions: CellTiter-Glo ATP luminescence
[11] = viability loss in pontine glioma line – cell-based, SU-DIPG-XXV, MIPE5.0, CellTiter-Glo, qHTS, dose response (AID 1347065; cut-off not given, nearly all actives have AC50 up to about 26 µM;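 also: cells exposed to compound for 48 hours before ATP readout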); conditions: CellTiter-Glo ATP luminescence
[12] = JHH-DIPG-1 glioma cell viability, MIPE5.0 library, CellTiter-Glo luminescence, qHTS (AID 1347067; cut-off not given, nearly all actives have AC50 up to about 26 µM;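 also: cells exposed to compound for 48 hours before readout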); conditions: JHH-DIPG-1 glioma viability, CellTiter-Glo ATP luminescence
[13] = stronger effect = lower value, cell number ratio, induced over uninduced
[14] = measured here: relative caspase fold change +Dox/-Dox
[15] = measured here: total cells with miR-34 induction, stronger effect = lower value
[16] = measured here: total cells without miR-34 induction
[17] = MELAS cybrid survival, CellTiter-Glo 48 h, stronger effect = higher value
[18] = Rieske KO mouse fibroblast survival, CellTiter-Glo 72 h

Nc1nccc(Oc2ccc(NC(=O)c3c[nH]cc(-c4ccc(F)cc4)c3=O)cc2F)c1Cl
8330: cell count [6, 16]
7240: cell count [7]
7750: cell count [6, 15]
-0.396: SSMD [7]
0.882: fold change [6, 14]
active: AC50 [1] 18.7 µM | AC50 [2] 16.6 µM | AC50 [3] 14.8 µM | AC50 [4] 26.4 µM | IC50 [5] 23.5 µM | viability ([9]; at 0.0195 µM, OCI-P5x cells, with rucaparib 20 µM, 100% = cells with rucaparib alone) 98.3% | viability ([9]; at 0.0781 µM, OCI-P5x cells, without rucaparib) 98.3% | viability ([9]; at 0.313 µM, OCI-P5x cells, without rucaparib) 99.4% | viability ([9]; at 1.25 µM, OCI-P5x cells, with rucaparib 20 µM, 100% = cells with rucaparib alone) 99.9% | viability ([9]; at 5 µM, OCI-P5x cells, with rucaparib 20 µM, 100% = cells with rucaparib alone) 59% | viability ([9]; at 5 µM, OCI-P5x cells, without rucaparib) 89.1%
0.168: z-score [8, 18]
inactive: fold change [6, 13] 0.93 | plate-normalised HSF1 focus index [7] 0.991 | z-score [8, 17] -0.165 | viability ([9]; at 0.000305 µM, OCI-C5x cells, with rucaparib 10 µM, 100% = cells with rucaparib alone) 110% | viability ([9]; at 0.000305 µM, OCI-C5x cells, without rucaparib) 130% | viability ([9]; at 0.000305 µM, OCI-P5x cells, with rucaparib 20 µM, 100% = cells with rucaparib alone) 100% | viability ([9]; at 0.000305 µM, OCI-P5x cells, without rucaparib) 117% | viability ([9]; at 0.00122 µM, OCI-C5x cells, with rucaparib 10 µM, 100% = cells with rucaparib alone) 108% | viability ([9]; at 0.00122 µM, OCI-C5x cells, without rucaparib) 127% | viability ([9]; at 0.00122 µM, OCI-P5x cells, with rucaparib 20 µM, 100% = cells with rucaparib alone) 101% | viability ([9]; at 0.00122 µM, OCI-P5x cells, without rucaparib) 114% | viability ([9]; at 0.00488 µM, OCI-C5x cells, with rucaparib 10 µM, 100% = cells with rucaparib alone) 118% | viability ([9]; at 0.00488 µM, OCI-C5x cells, without rucaparib) 134% | viability ([9]; at 0.00488 µM, OCI-P5x cells, with rucaparib 20 µM, 100% = cells with rucaparib alone) 106% | viability ([9]; at 0.00488 µM, OCI-P5x cells, without rucaparib) 111% | viability ([9]; at 0.0195 µM, OCI-C5x cells, with rucaparib 10 µM, 100% = cells with rucaparib alone) 117% | viability ([9]; at 0.0195 µM, OCI-C5x cells, without rucaparib) 140% | viability ([9]; at 0.0195 µM, OCI-P5x cells, without rucaparib) 107% | viability ([9]; at 0.0781 µM, OCI-C5x cells, with rucaparib 10 µM, 100% = cells with rucaparib alone) 104% | viability ([9]; at 0.0781 µM, OCI-C5x cells, without rucaparib) 122% | viability ([9]; at 0.0781 µM, OCI-P5x cells, with rucaparib 20 µM, 100% = cells with rucaparib alone) 106% | viability ([9]; at 0.313 µM, OCI-C5x cells, with rucaparib 10 µM, 100% = cells with rucaparib alone) 133% | viability ([9]; at 0.313 µM, OCI-C5x cells, without rucaparib) 122% | viability ([9]; at 0.313 µM, OCI-P5x cells, with rucaparib 20 µM, 100% = cells with rucaparib alone) 102% | viability ([9]; at 1.25 µM, OCI-C5x cells, with rucaparib 10 µM, 100% = cells with rucaparib alone) 132% | viability ([9]; at 1.25 µM, OCI-C5x cells, without rucaparib) 123% | viability ([9]; at 1.25 µM, OCI-P5x cells, without rucaparib) 101% | viability ([9]; at 5 µM, OCI-C5x cells, with rucaparib 10 µM, 100% = cells with rucaparib alone) 149% | viability ([9]; at 5 µM, OCI-C5x cells, without rucaparib) 139%

C[C@@H](O)[C@H]1C(=O)N2C(C(=O)OCOC(=O)C(C)(C)C)=C(SC3CN(C4=NCCS4)C3)[C@H](C)[C@H]12
inactive: outcome [10] | outcome [4]

CNC1CCC(N(Cc2cccc(-c3ccncc3)c2)C(=O)c2sc3ccccc3c2Cl)CC1 (stereo not drawn)
active: AC50 [1] 14.8 µM | AC50 [2] 16.6 µM | AC50 [11] 11.8 µM | AC50 [4] 18.7 µM | AC50 [12] 20.9 µM | IC50 [5] 9.34 µM

Cc1cccc(-c2nn(C(=S)Nc3ccccc3)cc2-c2ccnc3ccccc23)n1
inactive: outcome [1] | outcome [2] | outcome [3] | outcome [11] | outcome [4] | outcome [12] | outcome [5]

CCCNC(=O)Nc1ccc(Oc2ncnc3cc(OC)c(OC)cc23)cc1Cl
0.73: fold change [6, 14]
active: AC50 [3] 20.9 µM | AC50 [12] 26.3 µM
0.0458: z-score [8, 18]
7400: cell count [6, 15]
inactive: outcome [1] | outcome [2] | outcome [4] | outcome [5] | fold change [6, 13] 0.924 | z-score [8, 17] 0.782
8010: cell count [6, 16]
